Results on 5 compounds are retold here after the supplement of paper PMC7595190.

Molecules are shown by their SMILES. Values without a mark were called inactive.

The experiment concerns MV4-11. In words: CellTox Green cytotoxicity fluorescence relative to DMSO vehicle (fold of vehicle RFU); higher = more cell death (loss of membrane integrity), active = 2 or more. The method, then:
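Paediatric AML cell lines (MV4-11, CMK, Kasumi-1; 4x10^4 cells/well, 96-well) treated with single compounds from the Selleckchem apoptosis library at 0.01, 0.1 and 1 µM. Cytotoxicity was read with CellTox Green (RFU, Ex 485/Em 520) at 24, 48 and 72 h and normalised to the 0.1% DMSO vehicle. Normalised RFU >= 2 was taken as a successful, cell-killing treatment.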

Consider `CCCCNc1ncc2c(-c3ccc(CN4CCN(C)CC4)cc3)cn([C@H]3CC[C@H](O)CC3)c2n1`, for which the “CellTox Green cytotoxicity fluorescence” value (0.01 µM, 24 h) was 1.03; the “CellTox Green cytotoxicity fluorescence” value (0.01 µM, 48 h) is 1.16; the “CellTox Green cytotoxicity fluorescence” value (0.01 µM, 72 h) is 1.28; the “CellTox Green cytotoxicity fluorescence” value (0.1 µM, 24 h) was 1.04; the “CellTox Green cytotoxicity fluorescence” value (0.1 µM, 48 h) is 1.47; the “CellTox Green cytotoxicity fluorescence” value (0.1 µM, 72 h) was 2.1 (active). Further, the “CellTox Green cytotoxicity fluorescence” value (1 µM, 24 h) was 1.08; the “CellTox Green cytotoxicity fluorescence” value (1 µM, 48 h) was 1.7; the “CellTox Green cytotoxicity fluorescence” value (1 µM, 72 h) is 2.22 (active).

For `COc1nc(-c2ccc3c(c2)OCO3)n(-c2ccc(NC(=O)CSc3ccccc3)cc2)n1` [SecinH3], the “CellTox Green cytotoxicity fluorescence” value was 1.02 (0.01 µM, 24 h); 1.02 (0.01 µM, 48 h); 1.02 (0.01 µM, 72 h); 1.01 (0.1 µM, 24 h); 1.01 (0.1 µM, 48 h); 1 (0.1 µM, 72 h). Moreover, the “CellTox Green cytotoxicity fluorescence” value runs as follows: (1 µM, 24 h) 1; (1 µM, 48 h) 1.03; (1 µM, 72 h) 1.05.

As for `CCCC[C@@H](C=O)NC(=O)[C@H](CC(C)C)NC(=O)OCc1ccccc1` [Calpeptin], the “CellTox Green cytotoxicity fluorescence” value is, setting by setting: (0.01 µM, 24 h) 0.979; (0.01 µM, 48 h) 0.988; (0.01 µM, 72 h) 0.986; (0.1 µM, 24 h) 1.01; (0.1 µM, 48 h) 1.02; (0.1 µM, 72 h) 1.01. The “CellTox Green cytotoxicity fluorescence” value by setting is: (1 µM, 24 h) 1.01; (1 µM, 48 h) 1.01; (1 µM, 72 h) 0.999.

In the case of `CC(C)(C)C[C@@H]1N[C@@H](C(=O)N[C@H]2CC[C@H](O)CC2)[C@H](c2cccc(Cl)c2F)[C@]12C(=O)Nc1cc(Cl)ccc12`, the “CellTox Green cytotoxicity fluorescence” value reads like this: (0.01 µM, 24 h) 1.04; (0.01 µM, 48 h) 1.03; (0.01 µM, 72 h) 1.05; (0.1 µM, 24 h) 0.993; (0.1 µM, 48 h) 1.11; (0.1 µM, 72 h) 1.22. Also, the “CellTox Green cytotoxicity fluorescence” value (1 µM, 24 h) is 1.26; the “CellTox Green cytotoxicity fluorescence” value (1 µM, 48 h) was 2.25 (active); the “CellTox Green cytotoxicity fluorescence” value (1 µM, 72 h) is 2.49 (active).

With `CC(C)c1cc2c(N3CCN(C4=NCC(C)(C)S4)CC3)ncnc2s1` [MI-3 (Menin-MLL Inhibitor)], the “CellTox Green cytotoxicity fluorescence” value runs as follows: (0.01 µM, 24 h) 0.931; (0.01 µM, 48 h) 0.933; (0.01 µM, 72 h) 0.927; (0.1 µM, 24 h) 0.883; (0.1 µM, 48 h) 0.889; (0.1 µM, 72 h) 0.876. Further, the “CellTox Green cytotoxicity fluorescence” value is, setting by setting: (1 µM, 24 h) 0.961; (1 µM, 48 h) 0.951; (1 µM, 72 h) 0.95.
